From the supplement of paper PMC6555819

How the values were obtained:
Experiment in all cases: PBM binding z-score (relative to random genomic background probes); higher = stronger binding; sequences stand for … in GC…GCGATTGACAGCGTAGAATGAAGG
[1] = test system: FXR:RXRa (NR concentration 270 nM, RXRa partner concentration 90 nM)
Procedure, shortened: (§1)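 Binding z-scores were set against random background probes. The data came from custom Agilent 4×180K protein-binding microarrays carrying double-stranded probes with 34-nt variable regions, incubated 1 h with ligand-free nuclear receptor dimers. Partner-specific antibodies detected binding, and scanned fluorescence was regression-normalized.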

[2] = test system: LXRa:RXRa (NR concentration 270 nM, RXRa partner concentration 90 nM)
Procedure, shortened: as §1

[3] = test system: LXRa homodimer (NR concentration 270 nM)
Procedure, shortened: as §1

[4] = test system: LXRb:RXRa (NR concentration 270 nM, RXRa partner concentration 90 nM)
Procedure, shortened: as §1

[5] = test system: LXRb homodimer (NR concentration 270 nM)
Procedure, shortened: as §1

[6] = test system: PPARa:RXRa (NR concentration 270 nM, RXRa partner concentration 90 nM)
Procedure, shortened: as §1

[7] = test system: PPARg:RXRa (NR concentration 180 nM, RXRa partner concentration 90 nM)
Procedure, shortened: as §1

[8] = test system: PPARg:RXRa 270nM:90nM, anti-RXR (NR concentration 270 nM, RXRa partner concentration 90 nM)
Procedure, shortened: as §1

[9] = test system: PPARg:RXRa 30nM:10nM, anti-RXR (NR concentration 30 nM, RXRa partner concentration 10 nM)
Procedure, shortened: as §1

[10] = test system: PPARg:RXRa 90nM:30nM, anti-RXR (NR concentration 90 nM, RXRa partner concentration 30 nM)
Procedure, shortened: as §1

[11] = test system: PPARg:RXRa DBDmut IVT, anti-RXR (DBD mutation: RXRa K156A/R161A, NR concentration 270 nM, RXRa partner concentration 90 nM)
Procedure, shortened: as §1

[12] = test system: PPARg:RXRa IVT, anti-PPARg (NR concentration 270 nM, RXRa partner concentration 90 nM)
Procedure, shortened: as §1

[13] = test system: PPARg DBDmut:RXRa IVT, anti-PPARg (DBD mutation: PPARg1 K132A/R137A, NR concentration 270 nM, RXRa partner concentration 90 nM)
Procedure, shortened: as §1

[14] = test system: PPARg DBDmut IVT, anti-PPARg (DBD mutation: PPARg1 K132A/R137A, NR concentration 270 nM)
Procedure, shortened: as §1

[15] = test system: PPARg homodimer (NR concentration 180 nM)
Procedure, shortened: as §1

[16] = test system: PXR:RXRa (NR concentration 270 nM, RXRa partner concentration 90 nM)
Procedure, shortened: as §1

[17] = test system: PXR homodimer (NR concentration 270 nM)
Procedure, shortened: as §1

[18] = test system: RARa:RXR (NR concentration 270 nM, RXRa partner concentration 90 nM)
Procedure, shortened: as §1

[19] = test system: RARa homodimer (NR concentration 270 nM)
Procedure, shortened: as §1

[20] = test system: RARb:RXRa (NR concentration 270 nM, RXRa partner concentration 90 nM)
Procedure, shortened: as §1

| Sequence | PBM binding z-score [1] | PBM binding z-score [2] | PBM binding z-score [3] | PBM binding z-score [4] | PBM binding z-score [5] | PBM binding z-score [6] | PBM binding z-score [7] | PBM binding z-score [8] | PBM binding z-score [9] | PBM binding z-score [10] | PBM binding z-score [11] | PBM binding z-score [12] | PBM binding z-score [13] | PBM binding z-score [14] | PBM binding z-score [15] | PBM binding z-score [16] | PBM binding z-score [17] | PBM binding z-score [18] | PBM binding z-score [19] | PBM binding z-score [20] |
| --- | --- | --- | --- | --- | --- | --- | --- | --- | --- | --- | --- | --- | --- | --- | --- | --- | --- | --- | --- | --- |
| ATCTCTAGGTAAAGGTAGTTCAGTGAATGCAAAT | 0.462 | 2.47 | 0.775 | 0.88 | 0.769 | 1.08 | 0.966 | 2.17 | 0.811 | 1.4 | 2.73 | 2.3 | 0.954 | 1.19 | 1.25 | 1.15 | 0.822 | 0.523 | 1.7 | 0.628 |
| CAATCTAGGTCAAGGTCAAAGTCGGTTTGTGCCA | 6.74 | 5.74 | 4.27 | 4.52 | 1.81 | 6.18 | 9.73 | 8.06 | 6.64 | 8.19 | 8.63 | 8.84 | 5.16 | 1.26 | 4.33 | 5.3 | 1.93 | 5.63 | 1.12 | 4.9 |
| TCTAGTTGGTCATAGGTCACACACTCGAAATGCG | 3.07 | 3.34 | 1.99 | 3.31 | 1.25 | 4.96 | 8.97 | 8.03 | 8.3 | 8.57 | 2.59 | 4.4 | 1.15 | 1.18 | 3.12 | 3.48 | 1.07 | 4.39 | 1.88 | 3.22 |
| CGACCTAGGTCAAGGACAGTGAATCTCCGCACGC | 4.5 | 2.95 | -0.0211 | 2.07 | -0.684 | 3.94 | 3.55 | 3.19 | 0.64 | 1.86 | 4.04 | 3.83 | 0.362 | -0.346 | 2.36 | 1.6 | -0.248 | 2.45 | 0.805 | 4.13 |
| ATACCAAGGTGATCGTGAGGTCATTGATACTAAC | 4.13 | 4.22 | 4.81 | 3.53 | 0.748 | 3.62 | 1.7 | 1.98 | 0.601 | 1.25 | 0.662 | 2.58 | 0.666 | 0.349 | 2.35 | 5.39 | 4.33 | 4.55 | 0.789 | 3.25 |
| AGATGTAGGTTAAGGGTCATTCAGGTTGGTTCGC | 5 | 5.02 | 2.97 | 4.61 | 1.63 | 6.45 | 11 | 9.78 | 9.52 | 10.7 | 7.33 | 7.46 | 1.97 | 1.04 | 3.44 | 5.52 | 3.11 | 6.2 | 2.4 | 3.66 |
| TCTTGTTGGTCAAAGGTCACACACTCGAAATGCG | 5.68 | 5.8 | 4.46 | 5.63 | 2.85 | 6.46 | 10.7 | 9.31 | 9.15 | 10 | 3.64 | 5.98 | 1.27 | 1.91 | 4.88 | 5.9 | 1.75 | 7.15 | 3.44 | 5.25 |
| TTACCAAGGTGAAAGGTCGCTGATGCACGCCTTG | 2.82 | 2.6 | -0.188 | 2.24 | -0.623 | 5.25 | 8.28 | 8.53 | 7.04 | 9.59 | 2.44 | 5.19 | 0.53 | 0.614 | 1.28 | 3.66 | -0.522 | 5.46 | 0.386 | 3.12 |
| TCTTGTAGCTCAATAGAGGTTAAGAAAGTGCGCT | 0.285 | 3.13 | 0.267 | 1.49 | -0.618 | 1.52 | -0.424 | 0.893 | 1.96 | 1.41 | 0.915 | 0.506 | 0.592 | 0.551 | -0.185 | 2.46 | -0.163 | 1.28 | -0.147 | 0.573 |
| AGAACGAGGGCACGCTGAGTTGACAGCAGAGTAG | 0.953 | 0.796 | -0.526 | 0.312 | -1.2 | 2.46 | 2.25 | 1.73 | 0.191 | 0.731 | 3.94 | 3.77 | 1.38 | 0.377 | 0.462 | 1.46 | -0.0837 | 1.24 | -0.654 | 2.57 |
| GGAACGAGGGCAACGTTGATAGCATCTGTCGACG | 0.32 | 0.21 | -0.371 | 0.0442 | -0.855 | 1.59 | 1.9 | 1.95 | 0.134 | 1.2 | 4.02 | 3.49 | 0.439 | 0.351 | -0.132 | 0.282 | -0.723 | 0.65 | -0.381 | 2.32 |
| CAAACTAGGTCAAAGGTCAAAGTGGAGCCAACCA | 7.94 | 7.01 | 5.57 | 6.96 | 3.14 | 7.45 | 13.9 | 11.2 | 12.3 | 13.7 | 8.72 | 9.15 | 3.29 | 1.05 | 7.6 | 7.01 | 2.04 | 8.86 | 5.25 | 5.8 |
| AGTCAAAGCTCACTAGGTAACGTAAGATTCAGCT | -0.693 | -0.67 | -0.464 | -0.615 | -0.437 | 0.637 | 0.855 | 0.165 | 0.0714 | -0.118 | 1.92 | 2.79 | 0.267 | -0.313 | -0.462 | -0.363 | -0.294 | -0.364 | -0.0387 | -0.0625 |
| CCTAGTTGCTCAAGGTCACACACGCTATAGGTAC | 4.3 | 4.59 | 4.23 | 3.72 | 1.6 | 3.98 | 2.13 | 2.77 | 0.986 | 1.95 | 1.51 | 2.33 | 0.625 | 0.725 | 3.56 | 4.21 | 2.68 | 4.4 | 2.45 | 3.97 |
| GATACAGGGTCTGCTAGAGGCCAGAGTATGGAAA | -0.351 | -0.359 | -0.605 | -0.772 | -0.649 | -0.759 | 0.108 | -0.444 | -0.281 | -0.382 | -0.826 | -0.333 | -1.05 | -1.35 | -0.406 | -0.54 | -0.558 | -0.523 | -0.148 | 0.305 |
